Reference: PubChem BioAssay AID651725 (National Center for Advancing Translational Sciences (NCATS), 2012)
The campaign covered roughly 360,000 compounds. About 2,000 (0.56%) were called active. Another 2% or so got no clear call; they are omitted. This excerpt belongs to a sample that is enriched for actives. Values without a mark were called inactive. No stated cut-off is given here; in the data, active means activity change below about -65%; inconclusive means mostly about -30% to -63%; inactive means weaker than that.

Target: Homeobox protein SIX1 (Homo sapiens) + Protein phosphatase EYA2 (Homo sapiens) (UniProt Q15475+O00167)
Sequence (O00167 whole entry, looked up): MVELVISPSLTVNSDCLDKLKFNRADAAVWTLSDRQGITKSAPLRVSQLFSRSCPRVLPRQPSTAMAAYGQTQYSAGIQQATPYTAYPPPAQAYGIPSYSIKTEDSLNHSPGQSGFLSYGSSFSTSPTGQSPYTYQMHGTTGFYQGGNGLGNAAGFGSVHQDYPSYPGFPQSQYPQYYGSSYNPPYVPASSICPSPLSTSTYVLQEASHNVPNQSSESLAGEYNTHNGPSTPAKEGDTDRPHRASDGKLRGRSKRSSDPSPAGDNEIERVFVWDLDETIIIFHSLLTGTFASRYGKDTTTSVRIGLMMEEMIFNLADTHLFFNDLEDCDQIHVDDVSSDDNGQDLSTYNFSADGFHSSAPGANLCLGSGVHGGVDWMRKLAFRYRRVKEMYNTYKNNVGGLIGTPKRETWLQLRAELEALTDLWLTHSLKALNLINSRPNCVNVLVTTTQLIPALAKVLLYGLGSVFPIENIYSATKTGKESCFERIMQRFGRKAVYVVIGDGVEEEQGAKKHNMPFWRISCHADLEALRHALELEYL
Sequence (Q15475 whole entry, looked up): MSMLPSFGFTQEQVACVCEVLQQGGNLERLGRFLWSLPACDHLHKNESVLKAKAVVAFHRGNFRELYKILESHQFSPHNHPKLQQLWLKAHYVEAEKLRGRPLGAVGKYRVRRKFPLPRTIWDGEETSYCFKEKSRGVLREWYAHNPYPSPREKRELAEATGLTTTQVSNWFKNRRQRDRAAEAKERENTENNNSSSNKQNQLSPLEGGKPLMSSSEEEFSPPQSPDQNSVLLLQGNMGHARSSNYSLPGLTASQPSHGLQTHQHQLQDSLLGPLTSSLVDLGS
Assay: qHTS Assay for Inhibitors of the Six1/Eya2 Interaction
Settings: AlphaScreen GST-Six1/His-Eya2 binding, biochemical; active compounds read low
Procedure, shortened: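 Homogeneous AlphaScreen proximity assay pairing GST-Six1 with His-tagged Eya2 (added as 5X mix: 250 nM and 500 nM) in 50 mM Tris pH 8.0, 300 mM NaCl, 1 mM TCEP. Glutathione donor and nickel acceptor beads; 1 h, 37 °C, dark.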
On the % scale 0 is the no-effect control and ±100 the full control effect.

Compound	activity change
O=C1c2ccccc2C(=O)N1CCCc1nc(-c2ccccc2)no1	1.31%
Oc1c(CN2CCN(c3ccc(F)cc3)CC2)cc(Cl)c2cccnc12	-81.4% (active)
CCCCn1nnnc1C1(C)CCC(=O)N1Cc1ccc(OC)c(OC)c1 (stereo not drawn)	-14.1%
COc1ccc(Cc2nnc(SCC(=O)Nc3ccc(C)c(Cl)c3)[nH]c2=O)cc1	6.59%
O=C(C[C@H]1CC[C@@H](NC(=O)c2ccncc2)[C@@H](CO)O1)NCC1CC1	8.47%
Cc1ccc(-c2nc3c(Cl)cc(C(F)(F)F)cn3c2Cc2cccc(Cl)c2)cc1	1.53%
CC1Cc2[nH][nH]c(=O)c2C(C2CC2)O1 (stereo not drawn)	-3.07%
COc1ccccc1Cc1c(-c2ccc(Cl)cc2)nc2c3ccccc3ccn12	9.04%
Brc1ccccc1/C=N/Nc1nc2ccccc2o1	-4.05%
CCC(C(=O)Nc1c(C)cccc1C)n1c(-c2cc(C)cs2)nc2ccccc21 (stereo not drawn)	4.28%
O=C1NC[C@H](Cc2ccc(O)cc2)N(C[C@@H]2CCCN2C[C@H](Cc2ccccc2)N2C[C@H](Cc3ccccc3)N(CC3CCCCC3)C(=O)C2=O)C1=O	9.57%
CCCCOCCCNC(=O)C[C@@H]1C[C@@]2(C(=O)OCC)CCCC=C2N(CCC2=CCCCC2)C1=O	-13.6%
COc1ccc(/C=N/Nc2ncnc3sc4c(c23)CCCC4)cc1O	-78.1% (active)
CCC(C(=O)NC(C)(C)C)n1c(-c2ccccc2)nc2ccccc21 (stereo not drawn)	2.19%
COc1cc(CC(=O)N2CCC(n3nccc3NC(=O)C3CC3)CC2)cc(OC)c1OC	-0.446%
COc1ccc2c(c1)N(C)/C(=C1/SC(=S)N(NC(C)=O)C1=O)S2	-8.77%
C=CCOc1ccccc1/C=N/NC(=O)Cc1ccccc1	-1.77%
CC(C)CN1C(=O)CN(S(C)(=O)=O)CC1(C)C(=O)NCc1ccccc1 (stereo not drawn)	5.67%
Cc1cc(C(=O)N/N=C/c2cc([N+](=O)[O-])cc(C)c2O)n[nH]1	-77.5% (active)
COC(=O)C1=C(C)NC(=O)/C1=C/c1ccc(CNS(=O)(=O)c2ccc(C)cc2)o1	-8.38%

Compound	activity change
CC(C)(C)C(=O)NCCCNc1ccc([N+](=O)[O-])cc1	-1.69%
O=C1c2ccccc2C(=O)c2c1cccc2N1CCN(Cc2ccccc2)CC1	-88.9% (active)
COC(=O)C1(C(=O)OC)C[C@H](c2ccccc2)N(Cc2ccccc2OC)[C@@H]1c1ccccc1	1.28%
Cc1cc(C)c(S(=O)(=O)NN=C2c3ccccc3[C@H]3Cc4csc[n+]4[C@@H]23)c(C)c1	-12.5%
CC1CCN(S(=O)(=O)c2nnc(NC(=O)COc3ccccc3F)s2)CC1	3.54%
COc1ccc2c(c1)c(=Cc1ccc(N(C)C)cc1)c1cc(-c3ccccc3)[n+](C)n12	-69.4% (active)
Cc1cc(=O)[nH]c(N/N=C/c2c(C)nn(-c3ccccc3Cl)c2Cl)n1	1.43%
Cc1ccc(NC(=O)CSc2nn3c(=O)c(C)nnc3s2)cc1Cl	-81.7% (active)
Cc1cc(OC(=O)c2ccc(Cl)cc2)cc(=O)n1C	-92.4% (active)
Cc1ccc2cccc([N+](=O)[O-])c2n1	-20.1%
O=C(N/N=C/c1ccccc1O)/C(=C/c1ccccc1)CCO	-80.4% (active)
COC(=O)[C@@]12C[C@@H](CC(=O)NCCCCc3ccccc3)C(=O)N(CCc3ccc(OC)c(OC)c3)C1=CCC(C)(C)C2	-8.99%
NC(=O)C1CCN(C(=O)COc2cccc3cccnc23)CC1	8.87%
CC(C)C1Cc2[nH][nH]c(=O)c2C(c2ccc(Cl)cc2)O1 (stereo not drawn)	-11.7%
Cc1c(C=O)n(C)n(-c2ccccc2)c1=O	15.7%
COc1ccccc1C(=O)NCCC(=O)N(C)Cc1cccnc1	6.46%
COc1cc(N2C(=O)CSC2=S)cc(OC)c1OC	-9.23%
Cc1ccc(-c2c(N)nc3ncccn23)cc1	-9.22%
N#Cc1ccc(C(C(=O)NCc2ccccc2)n2c(=O)c(-c3ccco3)nc3ccccc32)cc1 (stereo not drawn)	2.42%
Cc1nc2ccccc2c(C(=O)O)c1-c1ccccn1	7.28%

Compound	activity change
COC(=O)C[C@@H]1C=C[C@@H](NC(=O)c2cccnc2)[C@@H](CO)O1	13.6%
CCC1OC(C2CC2)CC2=C1C(=O)OC(C)(C)O2 (stereo not drawn)	-0.697%
Cn1c(SCC(=O)Nc2ccc(Cl)cc2)nc(O)cc1=O	7.12%
O=C1NC[C@H](CCCCN2C[C@H](Cc3ccc(O)cc3)N(CC3CCCCC3)C(=O)C2=O)N(CCc2ccccc2)C1=O	3.83%
CC(C)(C)Nc1nc(-c2ccccn2)nc2ccccc12	-89.4% (active)
Cn1c(CNc2nc(-c3ccccc3)cs2)nnc1SCC(=O)c1ccccc1	-73.7% (active)
CCN1CCN(C(c2cccnc2)c2cc(Cl)c3cccnc3c2O)CC1 (stereo not drawn)	-90.1% (active)
O=C1CCC/C(=N\NC(=O)NC2CCCCC2)C1	4.54%
CC(=O)Nc1ccc(NC(=O)C(NS(=O)(=O)c2ccc3c(c2)OCCO3)C(C)C)cc1 (stereo not drawn)	0.533%
CC(C)C[C@H]1CNC(=O)C(=O)N1C[C@@H]1CCCN1C[C@H](Cc1ccccc1)N1C[C@H](CC(C)C)N(CC2CCCCCC2)C(=O)C1=O	-1.64%
NNC(=O)c1nnn(-c2nonc2N)c1CN1CCCC1	4.15%
COc1ccc(NC(=O)CCC(=O)Nc2cc(OC)c(NC(=O)c3ccco3)cc2OC)c(OC)c1	-72.1% (active)
COc1ccc(/C=N/N(C)C2=NS(=O)(=O)c3ccccc32)cc1OC	-67.9% (active)
COC(=O)[C@]12CCCCC=C1N(CCC1=CCCCC1)C(=O)[C@H](CC(=O)NCC1CCCCC1)C2	-2.3%
Cc1cccc(-n2cnc(C(=O)Nc3cccnc3)c2)n1	26.5%
Cc1cccc(NC(=O)c2cccc(S(=O)(=O)N3CCCC3)c2)n1	-10.7%
CC1(C)NC(=O)N(CC(=O)Nc2ccc(-c3ccccc3)cc2)C1=O	5.24%
Cc1ccc2cc(C#N)c(NCCNC(=S)NCCCN3CCOCC3)nc2c1	-1.85%
